We go through 15 compounds from PubChem BioAssay (EPA / NIEHS).

Assay [1] deals with Retinoic acid receptor RXR-alpha (Homo sapiens) (UniProt P19793). In words: ATG_RXRa_TRANS: Attagene TRANS-FACTORIAL HepG2 Assay for human Retinoid X Receptor alpha (RXRa) (AID 2283012; active = hit-call score of the fitted dose curve at least 0.9, where 1 is the maximum). The method, boiled down:
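Cells (HepG2) carried transiently transfected GAL4-responsive reporter units. Following a 24 h chemical incubation, reporter mRNA induction was read via RT-PCR fragment analysis; DMSO served as negative control and baseline.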

Assay [2] deals with human Retinoid X Receptor beta (RXRb), RXRB (gene 6257) (UniProt P28702). In words: ATG_RXRb_TRANS: Attagene TRANS-FACTORIAL HepG2 Assay for human Retinoid X Receptor beta (RXRb) (AID 2283013; active = hit-call score of the fitted dose curve at least 0.9, where 1 is the maximum). Put shortly:
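Multiplexed TRANS reporter assay in HepG2; 24 h dosing; reporter mRNA by RT-PCR/CE fluorescence; gain-of-signal relative to DMSO.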

Assay [3] addresses human Vitamin D Receptor (VDR), VDR (gene 7421) (UniProt P11473). In words: ATG_VDR_TRANS: Attagene TRANS-FACTORIAL HepG2 Assay for human Vitamin D Receptor (VDR) (AID 2283022; active = hit-call score of the fitted dose curve at least 0.9, where 1 is the maximum). The method, boiled down: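 Transactivation by an exogenous VDR-Gal4 chimera in transiently transfected HepG2 cells was measured as reporter transcript level 24 hours after chemical treatment. RT-PCR products were analysed by capillary electrophoresis and fitted in the positive direction relative to DMSO.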

Read-out in assay [4]: E-selectin (Homo sapiens) (UniProt P16581)
In words: BSK_3C_Eselectin: BioMAP Diversity Plus: 3C Assay for Eselectin Biomarker Activity (AID 2283015).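 As to outcome: cell surface E-selectin protein quantified by ELISA 24 h after dosing.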 Particulars: primary human endothelial cells (HUVEC); actives raise or lower the signal. The method, boiled down: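 E-selectin ELISA readout, fitted bidirectionally relative to DMSO, taken 24 h post-dosing in HUVEC cultures of the 3C system. Overt cytotoxicity tracked with sulforhodamine B staining of parallel wells.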

Read-out in assay [5]: Interleukin-1 alpha (IL1a), IL1A (gene 3552)
In words: BSK_BE3C_IL1a: BioMAP Diversity Plus: BE3C Assay for Interleukin-1 alpha (IL1a) Biomarker Activity (AID 2283016). The following applies: primary human bronchial epithelial cells; actives raise or lower the signal. The method, boiled down:
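Cultures of primary human bronchial epithelial cells receive test chemical. After 24 h, IL-1a is quantified by ELISA, while parallel wells are fixed in TCA and SRB-stained for total protein. Changes in either direction are fitted relative to DMSO.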

Read-out in assay [6]: Monocyte Chemoattractant Protein-1 (MCP1), CCL2 (gene 6347)
In words: BSK_3C_MCP1: BioMAP Diversity Plus: 3C Assay for Monocyte Chemoattractant Protein-1 (MCP1) Biomarker Activity (AID 2283017). Particulars: primary human endothelial cells (HUVEC); actives raise or lower the signal. The method, boiled down: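 MCP-1 was measured by ELISA 24 h after dosing in primary HUVEC 3C cultures and fitted in both directions relative to DMSO; cytotoxicity was checked by SRB total-protein staining in parallel wells.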

Read-out in assay [7]: Monocyte Chemoattractant Protein-1 (MCP1), CCL2 (gene 6347)
In words: BSK_4H_MCP1: BioMAP Diversity Plus: 4H Assay for Monocyte Chemoattractant Protein-1 (MCP1) Biomarker Activity (AID 2283018). The following applies: primary human endothelial cells (HUVEC); actives raise or lower the signal. The method, boiled down: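 Readout: MCP-1 ELISA on compound-treated HUVEC, sampled 24 h post-dosing. Baseline and negative control DMSO; bidirectional fit. Overt toxicity checked alongside by sulforhodamine B protein staining at time of biomarker measurement.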

Read-out in assay [8]: Human Leukocyte Antigen - DR isotype (HLADR), HLA-DRA (gene 3122)
In words: BSK_3C_HLADR: BioMAP Diversity Plus: 3C Assay for Human Leukocyte Antigen - DR isotype (HLADR) Biomarker Activity (AID 2283019).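 As to outcome: ELISA of cell-surface HLA-DR on HUVEC 24 h after dosing.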 The following applies: primary human endothelial cells (HUVEC); actives raise or lower the signal. The method, boiled down:
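Bidirectional fitting against DMSO was applied to the HLA-DR ELISA signal from human umbilical vein endothelial cells, 24 h post-dose. Cytotoxicity came from parallel SRB total-protein staining; 3C proliferation was counted by SRB at 48 h.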

Read-out in assay [9]: Interleukin-8 (IL8), CXCL8 (gene 3576)
In words: BSK_3C_IL8: BioMAP Diversity Plus: 3C Assay for Interleukin-8 (IL8) Biomarker Activity (AID 2283020). The following applies: primary human endothelial cells (HUVEC); actives raise or lower the signal. Put shortly: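 Human vascular endothelial cells (umbilical vein) in the 3C system; IL-8 level detected by ELISA at 24 h post-dose, with DMSO as baseline.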

Assay [10] is described as follows: BSK_3C_SRB: Viability Assessment in the BioMAP Diversity Plus: 3C Assay (AID 2283023).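 Also: fitted both ways against DMSO so a hit may be signal rise or drop.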 The following applies: primary human endothelial cells (HUVEC). Put shortly: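 Cytotoxicity readout in parallel HUVEC 3C cultures: after 24 h compound exposure, cells fixed with 10% TCA, stained with 0.1% SRB and read at 560 nm. Gain or loss relative to DMSO fitted.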
Read-out in assay [11]: Matrix Metallopeptidase 1 (MMP1), MMP1 (gene 4312)
In words: BSK_BE3C_MMP1: BioMAP Diversity Plus: BE3C Assay for Matrix Metallopeptidase 1 (MMP1) Biomarker Activity (AID 2283024). The following applies: primary human bronchial epithelial cells; actives raise or lower the signal. The method, boiled down:
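Dose cells, wait 24 h, run MMP1 ELISA; cells are human bronchial epithelial primaries. Both increases and decreases relative to DMSO counted.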

Read-out in assay [12]: Pselectin, SELP (gene 6403)
In words: BSK_4H_Pselectin: BioMAP Diversity Plus: 4H Assay for Pselectin Biomarker Activity (AID 2283026). Particulars: primary human endothelial cells (HUVEC); actives raise or lower the signal. The method, boiled down:
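Human vascular endothelium from umbilical vein; P-selectin measured by ELISA at 24 h post-dose, with cytotoxicity checked by sulforhodamine B total-protein staining in parallel cultures (0.1% SRB after 10% TCA fixation, read at 560 nm).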

Assay [13] is described as follows: BSK_4H_SRB: Viability Assessment in the BioMAP Diversity Plus: 4H Assay (AID 2283027).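 Also: cells exposed to compound for 24 h before staining.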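 As to AC50: curves fitted both ways versus DMSO so AC50 may be loss or gain.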 Particulars: primary human endothelial cells (HUVEC). The method, boiled down:
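Human umbilical vein endothelial cells were dosed with chemical and, after 24 h, fixed with 10% TCA, stained with 0.1% sulforhodamine B, and read at 560 nm to give total protein as a cytotoxicity measure. Bidirectional fitting relative to DMSO control.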

Assay [14] in a line: BSK_BE3C_SRB: Viability Assessment in the BioMAP Diversity Plus: BE3C Assay (AID 2283028). Particulars: primary human bronchial epithelial cells. The method, boiled down: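 Cytotoxicity read-out: SRB (0.1%) staining of TCA-fixed (10%) human lung bronchial epithelial cells, absorbance 560 nm, 24 h post-dosing. Curves fitted both directions relative to DMSO.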
Read-out in assay [15]: Thrombomodulin, THBD (gene 7056)
In words: BSK_3C_Thrombomodulin: BioMAP Diversity Plus: 3C Assay for Thrombomodulin Biomarker Activity (AID 2283029). The following applies: primary human endothelial cells (HUVEC); actives raise or lower the signal. The method, boiled down: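 Thrombomodulin ELISA, human primary HUVEC, 24 h post-dose; data fitted in both directions relative to DMSO.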

Read-out in assay [16]: Urokinase-type plasminogen activator receptor (uPAR), PLAUR (gene 5329)
In words: BSK_4H_uPAR: BioMAP Diversity Plus: 4H Assay for Urokinase-type plasminogen activator receptor (uPAR) Biomarker Activity (AID 2283030). The following applies: primary human endothelial cells (HUVEC); actives raise or lower the signal. Put shortly: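 uPAR level read by ELISA on HUVEC cultures (BioMAP 4H) 24 h post-dosing, analyzed for gain or loss relative to DMSO. Parallel SRB staining assessed overt cytotoxicity.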

Read-out in assay [17]: Vascular endothelial growth factor receptor 2 (Homo sapiens) (UniProt P35968)
In words: BSK_4H_VEGFRII: BioMAP Diversity Plus: 4H Assay for Vascular endothelial growth factor receptor 2 (VEGFR2) Biomarker Activity (AID 2283031). Particulars: primary human endothelial cells (HUVEC); actives raise or lower the signal. Put shortly: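 Measured by ELISA after 24 h of compound treatment: VEGFR2 on primary human umbilical vein endothelial cells, fitted in both directions relative to DMSO. Parallel cultures received SRB staining (560 nm) for overt cytotoxicity.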

In assay [18] the target is human Thyroid Receptor alpha (THRa1), THRA (gene 7067) (UniProt P10827). In words: ATG_THRa1_TRANS: Attagene TRANS-FACTORIAL HepG2 Assay for human Thyroid Receptor alpha (THRa1) (AID 2283014; active = hit-call score of the fitted dose curve at least 0.9, where 1 is the maximum). Put shortly:
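Transcripts from GAL4-UAS-driven reporters, measured after 24 h compound exposure by RT-PCR plus capillary electrophoresis of 6-FAM-labeled fragments, were fitted for gain of signal relative to DMSO. Cells: transiently transfected HepG2 expressing NR-Gal4 chimeras.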

Inconclusive results are not listed. Activity calls are given as the source filed them. The calls were made as follows, unless noted: active = hit-call score of the fitted dose curve at least 0.9, where 1 is the maximum; inactive = score below 0.9.

Chain of E-selectin (Homo sapiens) (P16581 whole entry, looked up): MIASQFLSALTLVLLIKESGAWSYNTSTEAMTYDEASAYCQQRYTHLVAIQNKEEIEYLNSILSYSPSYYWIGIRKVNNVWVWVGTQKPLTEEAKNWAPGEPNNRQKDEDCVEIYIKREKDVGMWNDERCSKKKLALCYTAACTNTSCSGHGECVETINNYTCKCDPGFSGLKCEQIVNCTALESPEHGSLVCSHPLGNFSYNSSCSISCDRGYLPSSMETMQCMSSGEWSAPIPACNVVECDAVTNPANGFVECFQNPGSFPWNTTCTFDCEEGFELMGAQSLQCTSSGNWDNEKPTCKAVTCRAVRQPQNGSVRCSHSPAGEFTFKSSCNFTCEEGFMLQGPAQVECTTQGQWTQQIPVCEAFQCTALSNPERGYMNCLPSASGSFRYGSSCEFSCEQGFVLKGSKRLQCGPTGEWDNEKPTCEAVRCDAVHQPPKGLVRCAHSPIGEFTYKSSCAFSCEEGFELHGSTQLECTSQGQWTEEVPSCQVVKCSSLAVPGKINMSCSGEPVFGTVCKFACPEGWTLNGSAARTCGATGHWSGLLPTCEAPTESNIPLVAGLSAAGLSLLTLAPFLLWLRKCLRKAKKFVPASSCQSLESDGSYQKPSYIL
Chain of human Retinoid X Receptor beta (RXRb), RXRB (gene 6257) (P28702 whole entry, looked up): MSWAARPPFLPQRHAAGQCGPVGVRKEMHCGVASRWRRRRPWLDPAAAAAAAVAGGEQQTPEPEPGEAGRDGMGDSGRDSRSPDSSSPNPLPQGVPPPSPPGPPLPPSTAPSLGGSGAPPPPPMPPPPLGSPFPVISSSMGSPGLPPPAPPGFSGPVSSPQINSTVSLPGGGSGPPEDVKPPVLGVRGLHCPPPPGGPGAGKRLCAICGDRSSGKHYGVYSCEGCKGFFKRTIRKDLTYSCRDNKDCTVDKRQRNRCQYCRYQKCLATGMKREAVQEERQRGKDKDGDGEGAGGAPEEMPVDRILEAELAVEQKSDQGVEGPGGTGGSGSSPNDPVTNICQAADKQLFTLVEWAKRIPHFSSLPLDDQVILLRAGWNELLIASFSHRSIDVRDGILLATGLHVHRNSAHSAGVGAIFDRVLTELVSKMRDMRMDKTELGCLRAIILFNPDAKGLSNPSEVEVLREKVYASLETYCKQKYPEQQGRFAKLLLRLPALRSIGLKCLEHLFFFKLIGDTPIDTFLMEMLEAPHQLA
Chain of human Thyroid Receptor alpha (THRa1), THRA (gene 7067) (P10827 whole entry, looked up, the tested form may be a part): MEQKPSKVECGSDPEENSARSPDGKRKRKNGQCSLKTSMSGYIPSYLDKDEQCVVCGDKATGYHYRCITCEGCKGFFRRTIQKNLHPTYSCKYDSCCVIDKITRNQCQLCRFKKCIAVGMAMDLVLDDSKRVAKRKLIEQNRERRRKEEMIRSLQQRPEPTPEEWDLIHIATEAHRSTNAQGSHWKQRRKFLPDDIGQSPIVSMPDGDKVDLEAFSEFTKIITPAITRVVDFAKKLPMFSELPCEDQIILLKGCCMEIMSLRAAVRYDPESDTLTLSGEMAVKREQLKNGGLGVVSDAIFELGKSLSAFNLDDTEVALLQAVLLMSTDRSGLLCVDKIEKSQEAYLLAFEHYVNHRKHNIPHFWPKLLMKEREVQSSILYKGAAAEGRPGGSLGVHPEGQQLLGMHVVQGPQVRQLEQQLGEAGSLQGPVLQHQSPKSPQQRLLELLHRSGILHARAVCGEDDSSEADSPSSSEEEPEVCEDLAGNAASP
Chain of human Vitamin D Receptor (VDR), VDR (gene 7421) (P11473 whole entry, looked up, the tested form may be a part): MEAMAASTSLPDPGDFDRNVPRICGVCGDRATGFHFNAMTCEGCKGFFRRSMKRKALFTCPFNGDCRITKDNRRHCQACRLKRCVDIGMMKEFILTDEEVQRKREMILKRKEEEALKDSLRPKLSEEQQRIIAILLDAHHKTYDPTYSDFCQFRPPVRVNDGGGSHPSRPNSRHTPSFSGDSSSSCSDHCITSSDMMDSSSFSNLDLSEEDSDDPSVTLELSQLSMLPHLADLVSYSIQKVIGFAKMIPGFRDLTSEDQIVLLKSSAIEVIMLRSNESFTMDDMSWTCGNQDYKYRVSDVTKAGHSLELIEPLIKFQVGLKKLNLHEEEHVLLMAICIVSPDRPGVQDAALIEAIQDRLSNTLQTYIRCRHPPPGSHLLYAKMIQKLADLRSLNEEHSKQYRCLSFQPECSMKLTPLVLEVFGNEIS
Chain of Retinoic acid receptor RXR-alpha (Homo sapiens) (P19793 whole entry, looked up, the tested form may be a part): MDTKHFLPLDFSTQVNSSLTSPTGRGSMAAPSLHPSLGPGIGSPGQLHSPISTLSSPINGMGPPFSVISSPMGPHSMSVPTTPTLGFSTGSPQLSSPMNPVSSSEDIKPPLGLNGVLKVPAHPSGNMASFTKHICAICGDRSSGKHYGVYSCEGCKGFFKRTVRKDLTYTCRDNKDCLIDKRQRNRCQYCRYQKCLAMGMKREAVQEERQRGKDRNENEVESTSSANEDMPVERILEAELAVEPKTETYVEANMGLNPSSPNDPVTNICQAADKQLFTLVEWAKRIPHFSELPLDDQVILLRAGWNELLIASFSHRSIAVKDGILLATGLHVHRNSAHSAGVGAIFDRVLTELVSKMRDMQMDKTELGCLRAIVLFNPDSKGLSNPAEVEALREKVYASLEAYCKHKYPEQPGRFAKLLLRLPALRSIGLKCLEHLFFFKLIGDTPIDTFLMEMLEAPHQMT

With `O=Cc1ccc(F)cc1`, the result in assay [1], in assay [2] and in assay [3] was inactive.

For the compound `O=C=NC1CCC(CC2CCC(N=C=O)CC2)CC1` (stereo not given), the call in [1], in assay [2], in assay [4], in assay [5], in [6] and in assay [7] was inactive. Moreover, the outcome in assay [8], in assay [9], in [3], in assay [10], in assay [11] and in [12] was inactive. In addition, the result in assay [13], in [14], in assay [15], in assay [16] and in assay [17] was inactive.

On to `CN(C)c1ccc(O)c2c1C[C@H]1C[C@H]3[C@H](N(C)C)C(=O)C(C(N)=O)=C(O)[C@@]3(O)C(=O)C1=C2O`, for which the compound was called inactive in assay [1], in assay [2] and in assay [3].

`O=C1CCc2ccccc2O1`: the compound was called inactive in [1], in [2] and in assay [3].

For the compound `O=c1oc(=O)c2cc3c(=O)oc(=O)c3cc12`, the compound was classed as inactive in assay [1] and in assay [3].

In the case of `COC(=O)C1=C(C)NC(C)=C(C(=O)OCCN(C)Cc2ccccc2)C1c1cccc([N+](=O)[O-])c1` (stereo not given), the outcome in assay [1] and in assay [3] was inactive.

As for `O=C(Nc1ccccc1)c1cc([N+](=O)[O-])ccc1Cl`, the result in [1] and in assay [18] was inactive.

On to `CC(c1cc2ccccc2s1)N(O)C(N)=O` (stereo not given), for which the compound was called inactive in [1], in assay [18] and in assay [3].

Regarding `CCCCCCCCC=O`, the call in [1], in assay [4], in assay [5], in assay [6], in assay [7] and in [8] was inactive. For the same compound, the outcome in assay [9], in assay [3], in assay [10], in [11], in assay [12] and in [13] was inactive. Besides, the result in assay [14], in assay [15], in assay [16] and in assay [17] was inactive.

On to `O=c1[nH]nnc2ccccc12`, for which the outcome in assay [1], in assay [18] and in [3] was inactive.

As for `O=C[C@@H](O)[C@H](O)[C@H](O)CO`, the outcome in [1] and in assay [18] was inactive.

As to `CCC(C)(O)CCC=C(C)C` (stereo not given), the result in assay [1] and in assay [3] was inactive.

As to `Cc1c(N(C)C)c(=O)n(-c2ccccc2)n1C`, the call in assay [1], in [18] and in [3] was inactive.

Turning to `CC1COc2ccccc2N1C(=O)C(Cl)Cl` (stereo not given), the outcome in assay [1], in assay [18], in assay [6], in assay [7], in assay [9] and in [3] was inactive. For the same compound, the result in assay [14], in assay [15], in [16] and in assay [17] was inactive. Besides, the concentration at half-maximal activity (AC50) (commonly the concentration giving half of the maximal activity seen) in assay [4] was 20 µM (active); in assay [5] it was 5.26 µM (active); in [8], 7.04 µM (active); in assay [10], 7.57 µM (active); in assay [12], 4.69 µM (active); in assay [13], 2.79 µM (active).

For the compound `O=Cc1ccc(Cl)c([N+](=O)[O-])c1`, the result in assay [1], in [18] and in [3] was inactive.
